This is a sample that favours compounds with a hit; in the whole collection about 2.3% have one here.
CHO-K1 Ca antag – counter-screen for M1 antagonists: effect in parental CHO-K1 cells | 360,000 compounds, 0.6% hits | inhibition, % at 3 µM | ATP-induced calcium, Fluo-8 fluorescence | AID 602250;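 active means inhibition above a per-plate cutoff, the plate's mean sample inhibition plus 3 SD, cut at about 24% in these data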
M1 ag – human M1 muscarinic receptor agonists, primary screen, Fluo-8 calcium fluorescence, CHO-K1 cells, HTS; Muscarinic acetylcholine receptor M1 (Homo sapiens), P11229; CHO-K1 hM1, agonist mode; 0% DMSO, 100% acetylcholine EC100; activation, % at 3 µM; 360,000 compounds, 0.33% hits; AID 588814, 2011;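 active means activation above the run's mean compound activation plus 3 SD, cut at about 16% in these data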;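 further: peak over basal fluorescence ratio within a 140 s kinetic read after compound addition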
Target sequence (P11229 whole entry, looked up): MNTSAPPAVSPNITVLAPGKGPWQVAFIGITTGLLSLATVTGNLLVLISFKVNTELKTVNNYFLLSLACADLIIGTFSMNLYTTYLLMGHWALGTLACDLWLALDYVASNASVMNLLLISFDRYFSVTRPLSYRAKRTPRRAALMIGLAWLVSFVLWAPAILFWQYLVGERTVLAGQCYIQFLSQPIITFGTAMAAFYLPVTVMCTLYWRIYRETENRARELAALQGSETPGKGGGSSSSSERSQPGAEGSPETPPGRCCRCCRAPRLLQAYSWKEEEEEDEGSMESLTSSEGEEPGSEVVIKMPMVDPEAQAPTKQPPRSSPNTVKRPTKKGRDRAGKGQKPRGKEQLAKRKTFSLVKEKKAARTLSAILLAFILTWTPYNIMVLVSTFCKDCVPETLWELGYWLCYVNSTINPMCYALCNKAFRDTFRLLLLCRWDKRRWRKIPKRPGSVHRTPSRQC
M1 PAM – human M1 muscarinic receptor positive allosteric modulators, primary screen, CHO-K1 cells, Fluo-8 calcium fluorescence, 1536-well. Muscarinic acetylcholine receptor M1 (Homo sapiens), P11229. activation, % at 3 µM. AID 588819, 2011. 360,000 compounds, 0.088% hits. CHO-K1 hM1, ACh EC20; 0% = ACh EC20, 100% = maximal ACh; in the data active means activation above about 19%, passing the limit was not always enough
M1 PAM parental – nonselective calcium activators in parental CHO-K1 cells, primary screen, counter-screen for M1 PAM project, cell-based, Fluo-8 calcium fluorescence, full deck, 1536-well | ATP EC20; 0% at ATP EC20, 100% at ATP max | activation, % at 3 µM | 360,000 compounds, 0.02% hits | AID 602247, 2012;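 active means activation above the run cutoff, the mean activation of all test compounds plus 3 SD, cut at about 40% in these data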;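 further: peak over basal fluorescence ratio in a 140 s read after ATP addition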
CHO-K1 Ca ag – counter-screen for M1 agonists: effect in parental CHO-K1 cells; Fluo-8 calcium fluorescence; scaled to maximal ATP response, vehicle zero; activation, % at 3 µM; 360,000 compounds, 0.48% hits; in the data active means activation above about 15%;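 further: untransfected CHO-K1 host cells lacking M1 receptor as counterscreen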
CHRM1 antagonist – human M1 muscarinic receptor antagonists, primary screen, CHO-K1 cells, Fluo-8 calcium fluorescence, 1536-well. Muscarinic acetylcholine receptor M1 (Homo sapiens), P11229. CHO-K1 hM1, ACh EC80 antagonist. inhibition, % at 3 µM. 360,000 compounds, 1.3% hits. AID 588852, 2011;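 active means percent inhibition above its own plate's cutoff, namely the mean of that plate's compound wells plus 3 SD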;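 further: peak over basal fluorescence ratio during 140 s after agonist addition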
A number is an active result; . = inactive; + = active, no number.

SMILES	CHO-K1 Ca antag	M1 ag	M1 PAM	M1 PAM parental	CHO-K1 Ca ag	CHRM1 antagonist
CCn1c(SCCN2CCCCC2)nnc1-c1ccc(S(=O)(=O)N2CCOCC2)cc1	.	.	.	.	.	93
CCC1CCCCN1CCCNC(=O)CCCOc1cc(=O)n(C)c2ccccc12 (configuration not stated)	.	.	.	.	.	49
COCCNC(=S)N(CCO)Cc1cc2cc3c(cc2[nH]c1=O)OCO3	.	.	.	.	.	.
CCNC(=O)C1CCCN(C(=O)Cc2cccs2)CC1 (configuration not stated)	.	.	.	.	.	.
COc1ccc(Cl)cc1Nc1cc(C)nc2nc(C)nn12	.	.	.	.	.	.
CC1(CCc2ccc3c(c2)OCO3)NCCc2c1[nH]c1ccccc21 (configuration not stated)	.	.	.	.	21	.
NCC(c1ccccc1Cl)c1c[nH]c2ccccc12 (configuration not stated)	.	.	.	.	.	.
CCC(c1nc2ccccc2[nH]1)N(CCCn1ccnc1)C(=O)c1ccc(C(F)(F)F)cc1 (configuration not stated)	.	.	.	.	.	.
CCn1c(SCC(=O)c2ccc(NS(=O)(=O)c3ccccc3)cc2)nnc1-c1cccs1	24	.	.	.	.	.
O=C1c2ccccc2-c2onc3ccc(N4CCCC4)c1c23	.	.	.	.	.	.
CC1CCN(c2nc3ccc(C(=O)N4CCN(Cc5ccc6c(c5)OCO6)CC4)cc3s2)CC1	.	.	.	.	.	29
COC(=O)Nc1ccc(S(=O)(=O)N2CCCC(C(=O)N3CC(C)OC(C)C3)C2)cc1 (configuration not stated)	.	.	.	.	16	.
COc1ccccc1C1CC(c2ccccc2)=NN1C(=S)Nc1ccccc1 (configuration not stated)	.	.	.	.	.	.
Cc1ccc(Cn2c(SCC(=O)NCC3CCCO3)nc3c2c(=O)n(C)c(=O)n3C)cc1 (configuration not stated)	.	.	.	.	.	.
COc1cc(/C=N\n2nnnc2N)ccc1OCc1ccc(F)cc1	.	.	.	.	.	+
O=S1(=O)N=C(N2CCCc3ccccc32)c2ccccc21	.	.	.	.	.	.
C=CCc1ccc(OCCCCCN2CCOCC2)c(OC)c1	.	.	.	.	.	46
Cc1ncc(CO)c2cc(S(=O)(=O)c3ccc(F)cc3)c(=O)oc12	.	.	.	.	.	23
O=C(NCC1CCCO1)C(C(=O)c1ccc(F)cc1)n1ccccc1=O (configuration not stated)	30.9	.	.	.	.	.
CCCCOC(=O)c1ccc(NC(=O)COC(=O)c2ccc3ncsc3c2)cc1	.	.	.	.	.	.
CN(C)CCOC(C1CCCCC1)C1CCCCC1	.	.	.	.	.	49
O=C(O)c1ccc2c(c1)SC1=NS(=O)(=O)CCN12	.	.	.	.	.	.
COc1cc(/C=N/N=C2/NC(=O)C(Cc3ccccc3)S2)ccc1O (configuration not stated)	.	.	.	.	24.5	.
CCOC(=O)CSc1ccc(C(=O)NCCCN2CCOCC2)cc1[N+](=O)[O-]	.	.	.	.	.	65
O=C(CSc1cn[nH]n1)Nc1ccccc1C(=O)O	.	.	.	.	.	.
SMILES	CHO-K1 Ca antag	M1 ag	M1 PAM	M1 PAM parental	CHO-K1 Ca ag	CHRM1 antagonist
CCC1(c2ccc(F)cc2)NC(=O)N(CC(=O)N2c3ccccc3NC(=O)CC2C)C1=O (configuration not stated)	.	.	.	.	.	.
Cn1c2ccccc2c(=O)c2c(=O)n(C3CCCCC3)c(-c3ccco3)nc21	.	19	.	.	24	.
CCCn1c(NC(=O)CCS(=O)(=O)c2ccc(C)cc2)nc2ccccc21	.	.	.	.	.	.
Cc1ccccc1NS(=O)(=O)c1ccc(C(=O)NCCCN2CCCC2=O)cc1	.	.	.	.	.	.
O=C(OCCc1cc2ccccc2c(=O)o1)c1cccc(Br)c1	.	.	.	.	.	.
O=C(O)CCC(=O)Nc1ccc(Oc2ncnc3cc(Cl)ccc23)nc1	.	.	.	.	.	.
O=C(/C=C/[C@H]1O[C@@H](n2cnc3c(NC(=O)c4ccccc4)ncnc32)[C@H](O)[C@@H]1O)NCc1ccco1	.	.	.	.	.	.
Fc1ccc(CN2CCN(C(c3ccccc3)c3ccccc3)CC2)cc1	.	.	.	.	.	36.1
CCN1C(=Nc2ccc(Cl)cc2)SC/C1=C\C(=O)OC	.	.	.	.	.	.
COc1ccccc1N1CCN(C(=O)c2cc(S(=O)(=O)N3CCOCC3)ccc2C)CC1	.	.	.	.	.	.
COc1cc(N2CCCC2)c(OC)cc1/C=C1/NC(=S)NC1=O	35	53	.	.	48	.
COc1ccc(C#Cc2cccc(-c3nc(C(=O)NCc4ccc(Oc5ccccc5)cc4)cc4c3[C@@H](CCO)N(S(=O)C(C)(C)C)C4)c2)cc1OC (some centres not stated)	.	.	.	.	.	.
CC1(C)CC(=O)c2c(oc3ccc(NS(=O)(=O)c4ccc(C(=O)O)cc4)cc23)C1	24.5	.	.	.	.	.
CCCNC(=S)NC1CCCC1	.	.	.	.	.	38.1
O=c1[nH]c2cc3c(cc2cc1CN(CCc1ccccc1)C(=S)NCCCN1CCOCC1)OCCO3	60	.	.	.	.	.
CCOC(=O)N1CCN(Cc2nc3cc(NC(=O)c4cccs4)ccc3n2C)CC1	.	.	.	.	.	26
COc1ccc(C(=O)NNC(=O)c2ccc(C(C)(C)C)cc2)cc1	.	.	.	.	.	.
O=S(=O)(CCN1CCN(C(c2ccccc2)c2ccccc2)CC1)C(F)(F)F	.	.	.	.	.	77.3
O=C(COC(=O)c1cccnc1Cl)c1ccccc1	.	.	.	.	.	.
CCN1CCN(c2ncnc3c2cnn3-c2ccccc2)CC1	.	.	.	.	.	.

High-throughput results as filed in PubChem.
